Reference: ChEMBL document CHEMBL4513216, “Probing the Open Global Health Chemical Diversity Library for Multistage-Active Starting Points for Next-Generation Antimalarials” (ACS Infect Dis, 2020)
In all, about 69,000 compounds went through this assay and about 8,600 (12%) showed an effect of 50% or more. The sample as a whole holds a higher share of strong results than the screen did.

Test system: Plasmodium berghei
Experiment: Screen against P. berghei liver stage (PbLuc), transformed with Luciferase, at 10uM
Assay type: functional, HepG2
Details: tested at 10 uM

Question: With CCn1ccc(NC(=O)C2CCC(=O)N2Cc2ccc(C)o2)n1 (stereo not drawn) as the compound, how does the INHIBITION read?
Answer: The INHIBITION was -20.8%.

Question: How did the INHIBITION turn out when CCN(CC)C(=O)c1nc2c(s1)CCN(C(=O)CCC(=O)OC)CC2 was run?
Answer: The INHIBITION was 12.7%.

Question: How did the INHIBITION turn out when COCCN(CCOC)C(=O)Nc1cc(C(F)(F)F)c[nH]c1=O was run?
Answer: Its INHIBITION is 12.7%.

Question: How did the INHIBITION turn out when COc1cc(CNc2cc(-c3ccoc3C)nn2CCO)ccc1F was run?
Answer: Its INHIBITION is 38.3%.

Question: Cc1ccc(S(=O)(=O)NCC2CNCCOC2)cc1Cl (stereo not drawn) was tested. Which INHIBITION did it give?
Answer: Its INHIBITION is -95.7%.

Question: OC(CN1CCN(CC2CC2)CC1)c1ccc(Br)cc1 (stereo not drawn) was tested. Which INHIBITION did it give?
Answer: Its INHIBITION is -63.6%.

Question: For COc1ccc(-n2cccn2)c(CN2CCC3(CCCN(C)C3=O)C2)c1 (stereo not drawn), which INHIBITION is on record?
Answer: Its INHIBITION is 43.9%.

Question: Cc1noc(C)c1CN1CCOC2(CCCN(c3ccccn3)C2)C1 (stereo not drawn) was tested. Which INHIBITION did it give?
Answer: Its INHIBITION is 20.9%.

Question: For Cc1ccc(NC(=O)Cc2cnc3n(C)c(=O)[nH]c(=O)n23)cc1, which INHIBITION is on record?
Answer: Its INHIBITION is 0.207%.

Question: Which INHIBITION does the source give for CNC(=O)CCN1CCCCCC1c1ccc(C)o1 (stereo not drawn) here?
Answer: Its INHIBITION is 72.5%.

Question: Cc1nn(C)c2ncc(CNCCc3ccccn3)cc12 was tested. Which INHIBITION did it give?
Answer: The INHIBITION was 39.7%.

Question: With Cc1cc(C(=O)N(CC(C)C)CC(O)c2ccc(F)cc2)[nH]n1 (stereo not drawn) as the compound, how does the INHIBITION read?
Answer: Its INHIBITION is -36.4%.

Question: For Oc1cc(CN2CCCCC2c2cccnc2)nc2c(F)cccc12 (stereo not drawn), which INHIBITION is on record?
Answer: Its INHIBITION is 54.4%.

Question: How did the INHIBITION turn out when CC1CN(C(=O)Nc2ccc(Cl)c(C(=O)NC3CC3)c2)CC(C)(C)O1 (stereo not drawn) was run?
Answer: The INHIBITION was 31.9%.

Question: For CCC(O)Cn1cc(C2=CCN(Cc3cc(O)nc(C)n3)CC2)cn1 (stereo not drawn), which INHIBITION is on record?
Answer: Its INHIBITION is 52%.

Question: Which INHIBITION does the source give for Fc1ccc(CN[C@@H]2COC[C@H]2c2ccc(F)cc2)cc1 here?
Answer: The INHIBITION was -27.1%.

Question: For O=C(O)[C@@H]1CCN(C(=O)c2cscn2)[C@@H]1c1ccc(F)cc1, which INHIBITION is on record?
Answer: The INHIBITION was -35.5%.

Question: Cc1ccc(C2c3c(n[nH]c3C)N=C3COC(=O)C32)cc1C (stereo not drawn) was tested. Which INHIBITION did it give?
Answer: Its INHIBITION is 55.3%.

Question: Which INHIBITION does the source give for Cc1nn(C)c(C)c1S(=O)(=O)N1C[C@@H]2C[C@@H](C)O[C@@H]2C1 here?
Answer: Its INHIBITION is 8.74%.

Question: With O=C(NCc1ccc(F)cc1)N1CCN(CC(O)C2CC2)CC1 (stereo not drawn) as the compound, how does the INHIBITION read?
Answer: Its INHIBITION is 30.8%.

Question: For CCCc1noc2ncc(C(=O)N3CCCC3c3cnn(C)c3)cc12 (stereo not drawn), which INHIBITION is on record?
Answer: The INHIBITION was -29.1%.

Question: For COCCC(=O)N1CCC(c2noc3nc(C)cc(C(F)(F)F)c23)CC1, which INHIBITION is on record?
Answer: The INHIBITION was 38.1%.

Question: Which INHIBITION does the source give for COc1ccc(-c2nnc(SC(C)C(=O)NC3CCCC3)[nH]2)c(OC)c1 (stereo not drawn) here?
Answer: Its INHIBITION is 51.7%.

Question: How did the INHIBITION turn out when CCCOc1ccc2c(c1)OCC(CNC1CCc3ncnn3C1)=C2 (stereo not drawn) was run?
Answer: Its INHIBITION is 42.1%.

Question: With Clc1ccccc1Cc1noc(CN2CCCC(CN3CCCC3)C2)n1 (stereo not drawn) as the compound, how does the INHIBITION read?
Answer: The INHIBITION was 42.8%.

Question: How did the INHIBITION turn out when N[C@@H]1c2ccccc2C2(CCN(C(=O)c3ccc(Cl)cn3)CC2)[C@H]1O was run?
Answer: Its INHIBITION is 37.1%.

Question: Which INHIBITION does the source give for Cc1nc(C)n(CC2CCCN2Cc2nc(-c3ccccn3)no2)n1 (stereo not drawn) here?
Answer: Its INHIBITION is 32.7%.

Question: How did the INHIBITION turn out when CCN(CC)Cc1ccc(C(=O)N2CCN(CC(C)O)CC2)o1 (stereo not drawn) was run?
Answer: The INHIBITION was 21.5%.

Question: For CCC(=O)N1CCC2(COCc3cnc(NCc4ccco4)nc32)C1 (stereo not drawn), which INHIBITION is on record?
Answer: Its INHIBITION is 6.55%.

Question: For O=C(COC1CCCCC1)NS(=O)(=O)c1ccc2c(c1)OCCCO2, which INHIBITION is on record?
Answer: The INHIBITION was 10%.

Question: How did the INHIBITION turn out when CN(C)CCCN(CCC#N)C(=O)Nc1ccc2[nH]ccc2c1 was run?
Answer: The INHIBITION was 35.9%.

Question: O=C(C1=CCCC1)N1CC[C@]2(C[C@H](OCc3cccnc3)CO2)C1 was tested. Which INHIBITION did it give?
Answer: Its INHIBITION is 16.9%.

Question: Which INHIBITION does the source give for CCOc1cccc(CCNC(=O)Cc2ccccc2O)n1 here?
Answer: The INHIBITION was 20.1%.

Question: For CN(C)CCN1C[C@@H]2CN(S(=O)(=O)c3ccccc3)C[C@@H]2C1=O, which INHIBITION is on record?
Answer: The INHIBITION was 53.9%.

Question: How did the INHIBITION turn out when CCOc1ncccc1NC(=O)N1CCC(CN2CCOCC2)CC1 was run?
Answer: Its INHIBITION is 31.65%.

Question: Cc1cnc(N2CCCC3(CCN(Cc4csc(C)n4)C3=O)C2)nc1 (stereo not drawn) was tested. Which INHIBITION did it give?
Answer: The INHIBITION was -49.8%.

Question: CC(=O)c1cc(CN2C[C@@H]3CC[C@H]2CN(Cc2c(C)noc2C)C3)cs1 was tested. Which INHIBITION did it give?
Answer: Its INHIBITION is -33.5%.

Question: Which INHIBITION does the source give for Cn1cccc1C(=O)NC[C@H]1C[C@@H]2CN(C(=O)c3ccco3)C[C@@H]2O1 here?
Answer: The INHIBITION was 7.7%.

Question: How did the INHIBITION turn out when CN(C)C(=O)COCc1cncc2c1CCN(C1CCOCC1)C2 was run?
Answer: Its INHIBITION is 4.68%.

Question: How did the INHIBITION turn out when Cc1ccc(CN2CC[C@@H]3[C@@H](CO[C@H]3CN3CCN(C)CC3)C2)cc1 was run?
Answer: Its INHIBITION is 23.3%.

Question: Which INHIBITION does the source give for O=C(Cc1cccc(F)c1)N1CCCCC1c1ccn2ccnc2n1 (stereo not drawn) here?
Answer: Its INHIBITION is 9.1%.

Question: How did the INHIBITION turn out when Cn1ccnc1CN1CCC2(CC1)COCCN(c1ncccn1)C2 was run?
Answer: Its INHIBITION is 62.3%.

Question: For CC(C)OCc1ncn2c1CN(Cc1nccs1)CCC2, which INHIBITION is on record?
Answer: The INHIBITION was 46.2%.

Question: How did the INHIBITION turn out when O=C1CCCN1CCN1CCCC(c2ccn[nH]2)C1 (stereo not drawn) was run?
Answer: The INHIBITION was -24.2%.

Question: How did the INHIBITION turn out when NC(=O)c1csc(N2CCN(C3CCc4ccccc4C3)CC2)n1 (stereo not drawn) was run?
Answer: Its INHIBITION is 47.6%.

Question: For Cc1ccsc1C(=O)NCc1ccnc(OCC(F)(F)F)c1, which INHIBITION is on record?
Answer: Its INHIBITION is 39.5%.

Question: How did the INHIBITION turn out when O=C(NCC1CC1)C1CCC2(CCN(C(=O)c3ccco3)CC2)O1 (stereo not drawn) was run?
Answer: The INHIBITION was -25.8%.

Question: For Cc1ccc(N2CCN(C3CCc4ccccc4C3)CC2)nn1 (stereo not drawn), which INHIBITION is on record?
Answer: Its INHIBITION is 53.9%.

Question: Which INHIBITION does the source give for Cc1cccc(CNc2cc(C3CCCNC3)ccn2)n1 (stereo not drawn) here?
Answer: Its INHIBITION is 50.45%.

Question: With O=C(CCc1nc2cccnc2[nH]1)Nc1ccc2c(c1)OCC(=O)N2 as the compound, how does the INHIBITION read?
Answer: The INHIBITION was 17.1%.

Question: How did the INHIBITION turn out when CNc1cncc(C2CCCN2c2cc(C)ncn2)n1 (stereo not drawn) was run?
Answer: Its INHIBITION is 52%.

Question: Which INHIBITION does the source give for O=C(Cc1ccsc1)N1CCC(Cn2cc(CCO)nn2)CC1 here?
Answer: Its INHIBITION is 57.1%.

Question: COC(=O)CCC(=O)N1CCC2(CN(Cc3ccc(Cl)cc3)C2)C1 was tested. Which INHIBITION did it give?
Answer: The INHIBITION was -26.1%.
